Assay [1] is described as follows: qHTS assay to identify small molecule antagonists of the thyroid receptor (TR) signaling pathway (AID 743065). Note: nearly all actives have a fitted effect of over 55% in size. Note: potency is the fitted concentration of half-maximal effect. An outline of the steps: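 GH3.TRE-Luc rat pituitary cells (two TREs driving luciferase) were dosed with compound, then stimulated with 1 nM T3 (final) for 23.5 h at 37 C. ONE-Glo luminescence was the read-out, with CellTiter-Fluor fluorescence as the cytotoxicity counter-screen.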

Assay [2] has as its system thyroid hormone receptor (rat, GH3 cells). Briefly: qHTS assay to identify small molecule agonists of the thyroid receptor (TR) signaling pathway (AID 743066; calls by dose curve). (In general: In qHTS, concentration-response curves come from the screen itself.)
Assay [3] deals with Estrogen receptor (Homo sapiens) (UniProt P03372). Briefly: qHTS assay to identify small molecule antagonists of the estrogen receptor alpha (ER-alpha) signaling pathway (AID 743069; active = well fitted curve in the direction sought with a large enough effect in the signal ratio in the repeat runs, not every such curve was filed as active; the % refers to the signal ratio). An outline of the steps:
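In this cell-based reporter format, GripTite HEK293 cells harbouring ER-alpha-UAS-bla were grown overnight with 2% charcoal-stripped FBS, dosed with DMSO-dissolved compounds, then challenged with 17beta-estradiol. After 18 hr at 37C, beta-lactamase activity was detected by FRET fluorescence.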

Assay [4] can be described thus: qHTS assay to identify small molecule antagonists of the estrogen receptor alpha (ER-alpha) signaling pathway - cell viability counter screen (AID 743074; calls by dose curve; note: nearly all actives have a fitted effect of over 45% in size).
Assay [5] addresses Estrogen receptor (Homo sapiens) (UniProt P03372). Put plainly: qHTS assay to identify small molecule agonists of the estrogen receptor alpha (ER-alpha) signaling pathway (AID 743075; calls by dose curve).
The nature of assay [6]: qHTS assay to identify small molecule antagonists of the estrogen receptor alpha (ER-alpha) signaling pathway using the BG1 cell line (AID 743080; calls by dose curve;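 note: BG1 cells stimulated with 17beta-estradiol alongside compound; series mostly up to about 70 µM; nearly all actives have a fitted effect of over 25% in size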). An outline of the steps: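 Luminescence from a 4×ERE-luciferase reporter in BG1-Luc-4E2 cells served as read-out. Cells, pre-cultured 5 days in stripped-serum phenol-red-free medium, were exposed to compound with 17beta-estradiol co-stimulation for 21.5 h at 37 C.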

Assay [7] is described as follows: qHTS assay to identify small molecule antagonists of the estrogen receptor alpha (ER-alpha) signaling pathway using the BG1 cell line - cell viability counter screen (AID 743081).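 Note: compound given together with 17beta-estradiol as the ER stimulus; series mostly up to about 70 µM; nearly all actives have a fitted effect of over 45% in size.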
A further assay has as its target Aromatase (Homo sapiens) (UniProt P11511). Briefly: qHTS assay to identify aromatase inhibitors (AID 743083). Note: series mostly up to about 70 µM; nearly all actives have a fitted effect of over 55% in size.
Assay [8] can be described thus: qHTS assay to identify aromatase inhibitors - cell viability counter screen (AID 743084).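 Note: cells stimulated with testosterone during compound exposure; nearly all actives have a fitted effect of over 55% in size.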
Assay [9] addresses Aryl hydrocarbon receptor (Homo sapiens) (UniProt P35869). Put plainly: qHTS assay to identify small molecule that activate the aryl hydrocarbon receptor (AhR) signaling pathway (AID 743085).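 For activation: HG2L7.5c1 human HepG2 liver cells with stably integrated DRE-driven firefly reporter; series mostly up to about 70 µM.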 Note: nearly all actives have a fitted effect of over 15% in size. Note: potency is the fitted concentration of half-maximal effect. An outline of the steps: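 Luminescence (ONE-Glo) from a dioxin-responsive-element luciferase reporter in HG2L7.5c1 HepG2 cells after 24 hr compound exposure at 37C; viability measured by CellTiter-Fluor fluorescence beforehand.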

The nature of assay [10]: qHTS assay to identify small molecule that activate the aryl hydrocarbon receptor (AhR) signaling pathway - cell viability counter screen (AID 743086).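 Note: HepG2 liver cells carrying the AhR DRE luciferase reporter; series mostly up to about 70 µM; nearly all actives have a fitted effect of over 45% in size.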 An outline of the steps:
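HepG2-AhR-luc (HG2L7.5c1) cells, 4000/well, treated 24 h at 37 C with compound; viability measured as CellTiter-Fluor fluorescence after 30 min in the same wells as the luciferase read.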

Assay [11] concerns the target Peroxisome proliferator-activated receptor gamma (Homo sapiens) (UniProt P37231). Put plainly: qHTS assay to identify small molecule agonists of the peroxisome proliferator-activated receptor gamma (PPARg) signaling pathway (AID 743094; active = well fitted activation curve with a large enough effect in the signal ratio in the repeat runs, not every such curve was filed as active; the % refers to the signal ratio). An outline of the steps:
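Agonism was assessed in a beta-lactamase reporter system, HEK293H cells with a stably integrated UAS-bla construct under PPARg control; the 17 h treatment at 37C preceded a 1 h room-temperature FRET substrate read.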

The target is the same in assay [12]. Put plainly: qHTS assay to identify small molecule antagonists of the peroxisome proliferator-activated receptor gamma (PPARg) signaling pathway (AID 743191; calls by dose curve; note: series mostly up to about 63 µM; nearly all actives have a fitted effect of over 30% in size). An outline of the steps: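 GeneBLAzer PPARg UAS-bla HEK293H cells, 5 h post-plating, exposed to compounds 17 h at 37C. LiveBLAzer B/G FRET substrate added for 1 h at room temperature; beta-lactamase reporter read by fluorescence intensity.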

Assay [13] can be described thus: qHTS assay to identify small molecule antagonists of the peroxisome proliferator-activated receptor gamma (PPARg) signaling pathway - cell viability counter screen (AID 743194). Note: nearly all actives have a fitted effect of over 55% in size. An outline of the steps: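 Cytotoxicity counter screen in PPARg-bla HEK293H cells, same wells as reporter assay. Compounds plus 50 nM rosiglitazone (final) for 17 h at 37 C, then viability read by CellTiter-Glo luminescence.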

Assay [14] in a line: qHTS assay for small molecule agonists of the antioxidant response element (ARE) signaling pathway (AID 743202; active = well fitted activation curve with a large enough effect in the signal ratio in the repeat runs, not every such curve was filed as active; the % refers to the signal ratio). An outline of the steps: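 HepG2 ARE-bla cells; 16 h treatment at 37 C; FRET-based beta-lactamase fluorescence read after 2 h substrate incubation at room temperature.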
Assay [15] in a line: qHTS assay for small molecule agonists of the antioxidant response element (ARE) signaling pathway - cell viability counter screen (AID 743203; calls by dose curve; note: nearly all actives have a fitted effect of over 55% in size). An outline of the steps:
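ATP content via CellTiter-Glo luminescence served as the viability measure. Cells: ARE-bla HepG2, 2,000 per well. Exposure: 16 hrs, 37C/5% CO2.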

Assay [16] in a line: qHTS assay for small molecule activators of the heat shock response signaling pathway - cell viability counter screen (AID 743209). Note: nearly all actives have a fitted effect of over 50% in size. An outline of the steps: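 Compounds dissolved in DMSO were added to overnight-plated HSE-bla HeLa cells and left 5 h at 37 C. Cell viability was quantified by luminescence using CellTiter-Glo.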
Assay [17] is described as follows: qHTS assay for small molecule activators of the heat shock response signaling pathway (AID 743210; active = well fitted activation curve with a large enough effect in the signal ratio in the repeat runs, with a control signal flat, not every such curve was filed as active; the % refers to the signal ratio;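 note: HeLa cells with beta-lactamase reporter driven by heat shock elements; series mostly up to about 63 µM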). An outline of the steps: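 Following overnight attachment, HSE-bla HeLa cells received test compounds for 5 h at 37 C; beta-lactamase activity was then detected via FRET substrate fluorescence.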
Assay [18] can be described thus: qHTS assay to identify small molecule agonists of the peroxisome proliferator-activated receptor delta (PPARd) signaling pathway - cell viability counter screen (AID 743211). Note: nearly all actives have a fitted effect of over 55% in size. An outline of the steps: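 Viability was measured as CellTiter-Glo luminescence (30 min, room temperature) in the same wells as the beta-lactamase readout. GeneBLAzer PPARd UAS-bla HEK293H cells received compound after 5 h plating and were incubated 17 h at 37 C.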

Structures are written as SMILES. Inconclusive results are not listed. Active and inactive are the calls of the source. Unless noted, calls come from the whole dose curve; as a rule, active = well fitted curve in the direction sought with a large enough effect in the repeat runs; inconclusive = weak or mixed curves; inactive = no such curve, though single readings can be large; an effect the other way counts as inactive or inconclusive.

The results in this text go back to PubChem BioAssay (Tox21).

Sequence of Aromatase (Homo sapiens) (P11511 whole entry, looked up): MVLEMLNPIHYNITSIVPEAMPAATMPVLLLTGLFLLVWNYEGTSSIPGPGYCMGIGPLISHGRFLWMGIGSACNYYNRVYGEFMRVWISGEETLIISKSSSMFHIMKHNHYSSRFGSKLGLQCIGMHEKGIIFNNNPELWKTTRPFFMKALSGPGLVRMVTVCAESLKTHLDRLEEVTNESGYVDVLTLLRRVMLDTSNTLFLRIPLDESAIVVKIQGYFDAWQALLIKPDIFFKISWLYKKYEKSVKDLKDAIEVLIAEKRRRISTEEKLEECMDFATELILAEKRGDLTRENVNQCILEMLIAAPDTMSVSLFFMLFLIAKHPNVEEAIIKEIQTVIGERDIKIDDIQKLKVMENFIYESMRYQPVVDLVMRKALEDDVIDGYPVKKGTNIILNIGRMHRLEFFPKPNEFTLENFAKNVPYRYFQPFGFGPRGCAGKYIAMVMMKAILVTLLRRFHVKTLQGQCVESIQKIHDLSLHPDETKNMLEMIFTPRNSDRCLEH
Sequence of Peroxisome proliferator-activated receptor gamma (Homo sapiens) (P37231 whole entry, looked up): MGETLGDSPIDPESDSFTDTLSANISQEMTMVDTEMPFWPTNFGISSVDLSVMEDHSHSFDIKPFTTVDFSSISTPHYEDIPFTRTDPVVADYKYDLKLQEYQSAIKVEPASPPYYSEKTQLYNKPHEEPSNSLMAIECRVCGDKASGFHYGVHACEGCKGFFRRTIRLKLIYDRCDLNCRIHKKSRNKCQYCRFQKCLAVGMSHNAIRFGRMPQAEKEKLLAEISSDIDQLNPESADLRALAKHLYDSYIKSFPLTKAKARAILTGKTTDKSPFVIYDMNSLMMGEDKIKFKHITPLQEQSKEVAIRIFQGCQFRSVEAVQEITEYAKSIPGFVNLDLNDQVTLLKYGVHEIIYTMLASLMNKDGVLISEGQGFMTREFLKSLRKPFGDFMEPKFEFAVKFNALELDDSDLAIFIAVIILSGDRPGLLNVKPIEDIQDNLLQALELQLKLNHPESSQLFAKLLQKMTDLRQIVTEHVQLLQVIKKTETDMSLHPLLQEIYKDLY
Sequence of Aryl hydrocarbon receptor (Homo sapiens) (P35869 whole entry, looked up): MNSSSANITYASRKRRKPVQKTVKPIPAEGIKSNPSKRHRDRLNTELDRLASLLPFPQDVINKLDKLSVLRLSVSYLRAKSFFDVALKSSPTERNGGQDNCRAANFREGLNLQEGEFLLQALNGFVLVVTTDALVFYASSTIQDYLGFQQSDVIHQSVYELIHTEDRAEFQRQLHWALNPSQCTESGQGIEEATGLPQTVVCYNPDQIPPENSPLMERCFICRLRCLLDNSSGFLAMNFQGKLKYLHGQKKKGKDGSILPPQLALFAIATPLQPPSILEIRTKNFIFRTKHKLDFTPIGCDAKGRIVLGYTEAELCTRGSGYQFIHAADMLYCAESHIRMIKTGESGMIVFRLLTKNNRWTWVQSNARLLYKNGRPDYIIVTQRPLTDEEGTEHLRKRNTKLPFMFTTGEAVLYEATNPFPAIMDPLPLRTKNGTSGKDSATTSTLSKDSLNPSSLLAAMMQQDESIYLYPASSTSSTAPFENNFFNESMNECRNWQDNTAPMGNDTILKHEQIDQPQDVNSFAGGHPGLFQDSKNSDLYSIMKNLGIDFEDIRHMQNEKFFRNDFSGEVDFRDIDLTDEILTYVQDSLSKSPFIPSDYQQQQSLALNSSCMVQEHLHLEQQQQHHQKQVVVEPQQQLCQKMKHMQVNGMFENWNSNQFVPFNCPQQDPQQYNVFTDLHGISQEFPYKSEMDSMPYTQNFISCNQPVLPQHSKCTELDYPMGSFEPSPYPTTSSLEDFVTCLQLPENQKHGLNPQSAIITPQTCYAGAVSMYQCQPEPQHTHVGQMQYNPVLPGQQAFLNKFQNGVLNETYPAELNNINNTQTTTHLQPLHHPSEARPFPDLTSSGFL
Sequence of Estrogen receptor (Homo sapiens) (P03372 whole entry, looked up): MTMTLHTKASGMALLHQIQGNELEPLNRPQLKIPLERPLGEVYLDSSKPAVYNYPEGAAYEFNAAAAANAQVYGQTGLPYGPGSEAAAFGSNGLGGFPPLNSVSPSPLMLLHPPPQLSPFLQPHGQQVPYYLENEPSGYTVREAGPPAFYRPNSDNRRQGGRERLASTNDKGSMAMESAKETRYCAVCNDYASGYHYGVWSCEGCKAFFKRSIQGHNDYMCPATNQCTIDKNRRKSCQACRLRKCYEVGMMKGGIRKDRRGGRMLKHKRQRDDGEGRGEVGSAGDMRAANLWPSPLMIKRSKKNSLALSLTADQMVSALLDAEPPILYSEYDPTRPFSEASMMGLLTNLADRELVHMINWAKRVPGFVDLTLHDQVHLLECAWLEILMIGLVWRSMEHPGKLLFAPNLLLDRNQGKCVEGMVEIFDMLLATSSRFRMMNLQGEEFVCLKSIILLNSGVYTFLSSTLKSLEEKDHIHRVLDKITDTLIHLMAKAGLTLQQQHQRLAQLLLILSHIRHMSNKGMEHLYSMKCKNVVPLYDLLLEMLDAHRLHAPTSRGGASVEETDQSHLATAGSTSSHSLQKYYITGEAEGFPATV

`CCOc1ccc(NC(N)=O)cc1`: the Potency entry (in assay [1]; in assay [3]; in assay [4]; in [7]; with Aromatase (Homo sapiens); in assay [8]) was “inactive” throughout. In addition, the Potency result in assay [9], in assay [11], in assay [12], in assay [13], in assay [14] and in assay [15] was “inactive” throughout. The Potency entry in [17] and in assay [18] was “inactive” in each case. Further, the compound was called inactive in assay [2], in [5], in assay [6], in [10] and in assay [16].
For `Cc1c(C(=O)NCCO)[n+](=O)c2ccccc2n1[O-]`, the Potency result (in [1]; in assay [4]; in assay [7]; with Aromatase (Homo sapiens); in assay [8]; in [9]) was “inactive” each time. The Potency entry in assay [11], in assay [12], in assay [13], in assay [14], in assay [15] and in assay [17] was “inactive” in each case. Further, in assay [18], the Potency entry is “inactive”. Also, the compound was classed as inactive in [2], in assay [10] and in [16].
`CCCCCCCCCCCCOCCOS(=O)(=O)O`: in [1], the Potency was 68.6 µM (active). The result in assay [2], in [5], in assay [6], in assay [10] and in [16] was inactive. For the same compound, the Potency entry (in [4]; in assay [7]; with Aromatase (Homo sapiens); in assay [8]; in assay [9]; in [12]) was “inactive” throughout. The Potency result in assay [13], in assay [15] and in [17] was “inactive” each time.
`COC(=O)N[C@H](C(=O)N[C@@H](Cc1ccccc1)[C@@H](O)CN(Cc1ccc(-c2ccccn2)cc1)NC(=O)[C@@H](NC(=O)OC)C(C)(C)C)C(C)(C)C`: the Potency in assay [1] is 26.6 µM (active). Further, the compound was classed as inactive in [2], in [5] and in [16]. For the same compound, the Potency result (in assay [3]; in assay [7]; with Aromatase (Homo sapiens); in assay [9]; in assay [12]; in assay [13]) was “inactive” in each case. Besides, the Potency result in assay [15], in assay [17] and in assay [18] was “inactive” each time.
With `O=S(=O)(O)C(F)(F)F`, the Potency entry (in assay [1]; in assay [3]; in assay [4]; in assay [7]; in the assay with Aromatase (Homo sapiens); in assay [8]) was “inactive” in each case. Further, the Potency entry in assay [9], in assay [11], in [12], in [13], in assay [15] and in assay [17] was “inactive” throughout. Further, the Potency result in assay [18] was “inactive”. For the same compound, the outcome in [2], in assay [5], in assay [6], in assay [10] and in assay [16] was inactive.
As to `OCCN(CCO)CCN(CCO)CCO`, the Potency entry (in assay [1]; in assay [3]; in [4]; in assay [7]; with Aromatase (Homo sapiens); in assay [8]) was “inactive” each time. Besides, the Potency result in assay [9], in assay [11], in assay [13], in assay [15], in assay [17] and in [18] was “inactive” in each case. The result in assay [2], in assay [5], in assay [6], in assay [10] and in assay [16] was inactive.
With `C1CSCCS1`, the Potency result (in assay [1]; in [4]; in assay [7]; with Aromatase (Homo sapiens); in assay [8]; in assay [9]) was “inactive” each time. The Potency entry in [11], in assay [12], in assay [13], in [14], in assay [15] and in assay [17] was “inactive” each time. For the same compound, the Potency result in assay [18] is “inactive”. Further, the compound was called inactive in [2], in assay [10] and in assay [16].
For the compound `Cc1ccc([N+](=O)[O-])cc1Cl`, the Potency entry (in assay [1]; in [4]; in [7]; with Aromatase (Homo sapiens); in [8]; in assay [9]) was “inactive” throughout. Besides, the Potency entry in assay [11], in [12], in assay [13], in assay [14], in [15] and in assay [17] was “inactive” each time. Also, the Potency result in assay [18] was “inactive”. Further, the outcome in assay [2], in assay [10] and in assay [16] was inactive.
On to `NC/C=C/C(=O)O`, for which the Potency result (in assay [1]; in [4]; in [7]; with Aromatase (Homo sapiens); in [8]; in assay [9]) was “inactive” in each case. Moreover, the Potency entry in [11], in [12], in assay [13], in assay [14], in assay [15] and in assay [17] was “inactive” throughout. For the same compound, in assay [18], the Potency entry was “inactive”. In addition, the compound was called inactive in [2], in assay [10] and in [16].
On to `CC1=C(O)C(=O)OC1C` (stereo not drawn), for which the Potency entry (in [1]; in assay [4]; in assay [7]; with Aromatase (Homo sapiens); in assay [8]; in [9]) was “inactive” throughout. In addition, the Potency result in assay [11], in assay [12], in [13], in [14], in assay [15] and in assay [17] was “inactive” throughout. Moreover, the Potency result in [18] was “inactive”. For the same compound, the call in [2], in assay [10] and in assay [16] was inactive.
As to `Cc1ccc(C=O)s1`, the Potency result (in [1]; in assay [4]; in assay [7]; with Aromatase (Homo sapiens); in [8]; in assay [9]) was “inactive” in each case. Also, the Potency entry in assay [11], in assay [13], in assay [14], in [15] and in [18] was “inactive” in each case. Besides, the result in assay [2], in assay [10] and in [16] was inactive.
`COC(=O)c1ccc(OC)cc1`: the Potency result (in [1]; in assay [4]; in assay [7]; with Aromatase (Homo sapiens); in assay [8]; in [9]) was “inactive” each time. The Potency entry in [12], in assay [13], in assay [14], in assay [15], in assay [17] and in assay [18] was “inactive” throughout. The compound was called inactive in assay [2], in [10] and in assay [16].
Turning to `CCN1CC(CCN2CCOCC2)C(c2ccccc2)(c2ccccc2)C1=O` (stereo not drawn), the Potency result (in assay [1]; in assay [4]; in assay [7]; with Aromatase (Homo sapiens); in assay [8]; in assay [9]) was “inactive” each time. For the same compound, the Potency result in assay [11], in [12], in assay [13], in [15], in assay [17] and in assay [18] was “inactive” each time. Further, the compound was called inactive in [2], in [10] and in assay [16].
`CC1=NN(c2cc(Cl)c(S(=O)(=O)O)cc2Cl)C(=O)C1N=Nc1ccc(S(=O)(=O)O)cc1` (stereo not drawn): the Potency entry (in assay [1]; in [4]; in assay [7]; with Aromatase (Homo sapiens); in [9]; in assay [11]) was “inactive” throughout. In addition, the Potency entry in assay [12], in assay [13], in [14], in assay [15], in assay [17] and in [18] was “inactive” in each case. Besides, the call in [2] and in [16] was inactive.
`COc1cc2c(cc1N)oc1ccccc12`: the Potency result (in [1]; in assay [4]; in assay [7]; with Aromatase (Homo sapiens); in assay [8]; in assay [11]) was “inactive” in each case. Further, the Potency entry in [12], in assay [14] and in [15] was “inactive” throughout. Further, the result in [2], in assay [10] and in assay [16] was inactive. Further, in assay [9], the Potency is 31.3 µM (active).
